Screens: PubChem BioAssay, National Center for Advancing Translational Sciences (NCATS)
Rows were chosen to be rich in hits. Some 2.1% of all compounds tested hit in one or more screens of this group.
ClpP mod = qHTS Assay for Activators of ClpP. 340,000 tested, 1.9% active. Potency, µM (series often up to 57.5 µM), for inactives: top-dose activity change, negative = active. AID 651965, 2013. purified B. subtilis ClpP, FRET peptide cleavage, 20 min. ATP-dependent Clp protease proteolytic subunit (Bacillus subtilis (strain 168)), P80244; active = well fitted falling curve with a large enough effect; inconclusive = small, poorly fitted or top-dose-only effect; inactive = no such curve, though single readings can be large or run the other way; also: potency is read from the fitted curve at half-maximal effect; the source files actives as falling curves though it sought activators and does not explain the sign; nearly all actives have a fitted effect of over 65% in size
Target sequence (P80244 whole entry, looked up): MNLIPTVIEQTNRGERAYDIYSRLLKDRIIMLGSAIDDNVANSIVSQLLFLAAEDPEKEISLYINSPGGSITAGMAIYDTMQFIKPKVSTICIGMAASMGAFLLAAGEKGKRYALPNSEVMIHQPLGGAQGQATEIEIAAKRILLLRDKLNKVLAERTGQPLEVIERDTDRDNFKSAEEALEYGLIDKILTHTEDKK
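ClpP 10 microg/mL final, pH 8 Tris/KCl buffer with BSA, glycerol, Tween-20; compound pinned in; FRET-FV substrate; RT 20 min; Ex320/Em430; ΔFRET vs ADEP 5.8 microM, DMSO, no enzyme.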
p53 reactivator = re-activators of mutant p53; H1299 p53-A138V BP100-luciferase reporter, luminescence, 24 h; Potency, µM (top dose mostly 92.2 µM), for inactives: at the top dose activity change, positive = activation, usual class: activators; 320,000 tested, 0.063% active; also: potency is read from the fitted curve at half-maximal effect; % of control where 0% means no effect; nearly all actives have a fitted effect of over 45% in size
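p53-null H1299 cells stably carrying temperature-sensitive p53-A138V and a BP100-luciferase reporter were pinned with compounds (4-point, 1:5 series) and held 24 hrs at 37 deg C. Luminescence was read 10 min after detection reagent.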
Giardia kill = Giardia lamblia killing; Giardia lamblia trophozoite viability; activity change, % at 7.66 µM, hits read low; 340,000 tested, 0.15% active; in the data active = activity change below about -80%; inconclusive = between about -30% and that limit;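 also: parasites exposed to compound for two days anaerobically before the ATP read; % is scaled to controls: 0 for no effect and ±100 for the full control effect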
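Compounds were tested on trophozoites seeded at 100 cells/well and held 48 hrs at 37 deg C anaerobically. An ATP-based luminescent kit measured the remaining live cells.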
Mito fusion yeast = blocks mitochondrial division or promotes mitochondrial fusion; AID 485298; S. cerevisiae fusion-defective mutant growth rescue, CellTiterGlo 48 h; Potency, µM (top dose mostly 46.1 µM), for inactives: top-dose growth rescue (activation), usual class: activators; 320,000 tested, 0.23% active; also: potency is read from the fitted curve at half-maximal effect; % of control where 0% means no effect; nearly all actives have a fitted effect of over 45% in size
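Read-out: ATP-based luminescence (CellTiterGlo, 10 min ambient) reporting growth of fusion-defective ts yeast after 48 hours at 37C on glycerol/ethanol YPEG medium in the presence of compound.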
B2AR arrestin = recruits beta-arrestin to the human beta2-adrenergic receptor. Potency, µM (highest dose often 46.1 µM), inactives show at the top dose activation, usual class: activators. beta-arrestin recruitment to beta2AR, cell-based reporter. 330,000 tested, 0.02% active;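 also: potency is read from the fitted curve at half-maximal effect; 0% = DMSO controls and full agonism = EC100 isoproterenol or metaproterenol; nearly all actives have a fitted effect of over 65% in size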
uPA surface inh = blocks generation of uPA at the cell surface; Potency, µM (top dose mostly 38.3 µM), without a hit: top-dose activity change, negative = inhibition, actives largely listed as inhibitors; cell surface uPA generation assay, qHTS; 330,000 tested, 0.31% active; active = well fitted inhibition curve with a large enough effect; inconclusive = small, poorly fitted or top-dose-only effect; inactive = no such curve, though single readings can be large or run the other way; tested in mouse RAW 264.7 cells; also: potency is read from the fitted curve at half-maximal effect; % is scaled to controls: 0 for no effect and ±100 for the full control effect; nearly all actives have a fitted effect of over 55% in size
* marks the source's active call; other numbers are inactive results; ? = inconclusive; nt = no result given. Unless noted, calls follow the shape of the dose curve; as a rule, active = well fitted curve in the direction sought with a large enough effect; inconclusive = small, poorly fitted or top-dose-only effect, or another doubt; inactive = no such curve, though single readings can be large; an effect the other way counts as inactive or inconclusive.

SMILES | ClpP mod | p53 reactivator | Giardia kill | Mito fusion yeast | B2AR arrestin | uPA surface inh
COC(=O)c1ccc(NC(=O)N2CCC(CN3CCc4ccccc4C3)CC2)cc1 | -9% | nt | nt | nt | nt | nt
NC(=O)c1ccccc1N=Cc1ccccn1 | 25µM* | 16% | -5 | 1% | -1% | 4%
O=C(Nc1cccc(-c2cn3c(n2)SCC3)c1)c1ccc2ccccc2n1 | nt | 18% | 12 | -3% | 0% | 9%
COc1ccc(OC(C)C(=O)N2CCOCC2)cc1 (configuration not stated) | -3% | -3% | ? | 1% | 0% | 3%
CCOC1=CC2=C(C(=O)C(Cl)=CC2=O)[C@@H]2CN(S(=O)(=O)c3ccc(C)cc3)[C@@H](c3ccccc3)[C@H]12 | -3% | nt | nt | nt | nt | nt
N#CC(C#N)=Cc1cn(-c2ncc(C(F)(F)F)cc2Cl)c2ccccc12 | 16µM* | 6% | 1 | 10% | 0% | 0%
Cc1ccc(C=Nc2ccccc2C(N)=O)cc1 | 32µM* | ? | ? | 0% | 0% | nt
COc1cccc(CNC(=O)CSc2nc(=O)n(Cc3ccncc3)c3c2CCC3)c1 | 13µM* | 1% | 6 | -9% | 0% | -2%
C=CCOc1ccccc1C1C2=C(CC(C)(C)CC2=O)Nc2c1c(=O)n(C)c(=O)n2C (configuration not stated) | 28µM* | -9% | 9 | -5% | -1% | -6%
NC(=O)c1c(NC(=O)c2ccc([N+](=O)[O-])o2)sc2c1CCCC2 | -6% | -8% | -91* | 2% | 0% | 10%
COc1ccc(CNC(=O)CCc2c(C)nn(-c3ccc(N4CCCCC4)nn3)c2C)c(OC)c1 | -7% | nt | nt | nt | nt | nt
CCOc1cc(/C=N/NC(=O)COc2ccc(Cl)cc2)ccc1OS(=O)(=O)c1ccccc1 | -3% | 5% | -3 | 13µM* | -1% | -10%
Cc1nc2c(-c3ccc(F)cc3)cnn2c(N)c1-c1ccccc1 | 4% | ? | ? | -65% | -1% | 3.2µM*
COc1ccc2sc(N(Cc3cccnc3)C(=O)C3COc4ccccc4O3)nc2c1 (configuration not stated) | -2% | nt | nt | nt | nt | nt
c1coc(-c2nc3ccccn3c2Nc2ccc3c(c2)OCCO3)c1 | 4% | nt | nt | nt | nt | nt
O=C(COC(=O)c1cc(S(=O)(=O)N2CCOCC2)ccc1O)NCC1CCCO1 (configuration not stated) | 35µM* | -9% | -6 | -3% | -4% | 2%
COc1ccc(Br)cc1C(=O)Nc1ccccc1N1CCN(C(=O)c2ccccc2)CC1 | nt | -6% | 42 | 9% | 3% | -1%
Cc1ccc(CNC(=O)C2CCCN(c3nc4ccccc4n4cccc34)C2)cc1 (configuration not stated) | 22µM* | nt | nt | nt | nt | nt
O=C(Cc1ccccc1)Nc1ccc2oc(-c3cccnc3)nc2c1 | 28µM* | 4% | -9 | -4% | -1% | 5%
CCCC12CN3CC(CCC)(CN(C1)C3c1ccc(OCc3ccccc3)cc1)C2=O (configuration not stated) | 2% | nt | nt | nt | nt | nt
CCOC(=O)N1CCN(C(=O)COc2ccc3c(c2)C(=O)CC(C)(C)O3)CC1 | 4% | -4% | 2 | -6% | 0% | -2%
CCN(CC)c1ccc(/C=N\NC(N)=O)cc1 | 25µM* | -6% | 5 | -9% | 0% | -15%
CCOc1ccc(-c2nnc(SCC(=O)NCCC(C)C)nc2-c2ccc(OCC)c(OC)c2)cc1OC | 16µM* | nt | nt | nt | nt | nt
C=CCN1c2ccccc2[C@]23C[C@@H](C(=O)OC)N(C(=O)c4ccc(Br)cc4)C2=NC(C(=O)OC)=C(C(=O)OC)[C@H]13 | -2% | -2% | 12 | ? | -1% | 5.6µM*
COc1ccc(NC(=O)Cn2nnnc2-c2ccccc2F)c(C)c1 | 0% | nt | nt | nt | nt | nt
COc1ccc(CN2C(=O)N(c3cccc(C)c3)C(=O)C2CC(=O)Nc2ccc(F)cc2)cc1OC (configuration not stated) | 1% | nt | nt | nt | nt | nt
Cc1sc(NC(=O)CS(=O)(=O)c2ccccc2)c(C(N)=O)c1C | 28µM* | 20% | -5 | -2% | 12% | 4%
CC(=O)Nc1ccc(C(=O)OCC(=O)c2cccc([N+](=O)[O-])c2)cc1 | ? | -1% | -28 | -2% | 2% | 1%
